Data reported in PubChem BioAssay (Tox21).
Inconclusive results are not listed. Active and inactive are the calls of the source. Calls come from the whole dose curve; as a rule, active = well fitted activation curve with a large enough effect in the signal ratio in the repeat runs, with a control signal flat (not every such curve was filed as active); inconclusive = weak or mixed curves; inactive = flat fitted curve, though single readings scatter; the % refers to the signal ratio.

Test: qHTS assay for small molecule activators of the heat shock response signaling pathway (AID 743210)
Conditions: HeLa HSE-bla reporter, beta-lactamase ratio, 5 h; series mostly up to 62.6 µM
Text: U.S. Tox21 Program National Center for Advancing Translational Sciences [NCATS] NIH Chemical Genomics Center [NCGC] U.S. Environmental Protection Agency [EPA] National Institutes of Environmental Health Sciences [NIEHS] National Toxicology Program [NTP] U.S. Food and Drug Administration [FDA] Tox21 Assay Overview: Various chemicals, environmental and physiological stress conditions may lead to the activation of heat shock response/ unfolded protein response (HSR/UPR). There are three heat shock transcription factors (HSFs) (HSF-1, -2, and -4) mediating transcriptional regulation of the human HSR. To identify the compounds that activate HSR signaling, HSE-bla HeLa cell line (Invitrogen, Carlsbad, CA, USA) containing a beta-lactamase reporter gene under the control of the heat shock response elements was used to screen the Tox21 10K compound library.
Tox21 Assay Protocol Summary: The CellSensor HSE-bla HeLa cells (Invitrogen, Carlsbad, CA, USA) were dispensed at 1500 cells/6uL/well into 1536-well black wall/clear bottom plates using a Multidrop combi (Thermo Fisher Scientific, Waltham, MA) dispenser. After the assay plates were incubated at 37 C and 5% CO2 overnight, 23 nL of compounds dissolved in DMSO, positive controls or DMSO only was transferred to the assay plate by a Pintool station (Kalypsys, San Diego, CA). The plates were incubated at 37 C for 5 h. After 1 uL of LiveBLAzerTM B/G FRET substrate was added using a Flying Reagent Dispenser (Beckman Coulter, Indianapolis, IN, USA), the plates were incubated at room temperature for 2.5 h, and fluorescence intensity was measured by an Envision plate reader (PerkinElmer, Shelton, CT).

With `CC(C)CCCCCCCOC(=O)CCCCC(=O)OCCCCCCCC(C)C` as the molecule, how does the outcome read?
Its outcome is “inactive”.

Which outcome does the source give for `CC(C)(C#N)c1cc(Cn2cncn2)cc(C(C)(C)C#N)c1` here?
The outcome was “inactive”.

Which outcome does the source give for `CN(C)c1ccc(O)c2c1C[C@H]1C[C@H]3[C@H](N(C)C)C(=O)C(C(N)=O)=C(O)[C@@]3(O)C(=O)C1=C2O` here?
Its outcome is “inactive”.

For `CC(=O)c1ccc(O)cc1`, which outcome is on record?
Its outcome is “inactive”.

Which outcome does the source give for `CN1C(=O)CC[C@H]1c1cccnc1` here?
Its outcome is “inactive”.

Which outcome does the source give for `CN(C)c1ccc(Cc2ccc(N(C)C)cc2)cc1` here?
The outcome was “inactive”.

With `CCO[Si](CCC#N)(OCC)OCC` as the molecule, how does the outcome read?
The outcome was “inactive”.

With `COCCCN` as the molecule, how does the outcome read?
Its outcome is “inactive”.

With `Cc1ccc([N+](=O)[O-])cc1S(=O)(=O)O` as the molecule, how does the outcome read?
The outcome was “inactive”.

For `CC(=O)OCc1ccccc1`, which outcome is on record?
Its outcome is “inactive”.

Which outcome does the source give for `C=C(C)[C@H]1CC=C(C)C(=O)C1` here?
The outcome was “inactive”.

For `COc1ccc(C)cc1N`, which outcome is on record?
The outcome was “inactive”.

With `CC(=O)Oc1ccc(C)cc1` as the molecule, how does the outcome read?
Its outcome is “inactive”.

Which outcome does the source give for `N#Cc1ccccc1` here?
Its outcome is “inactive”.

For `COc1ccc(OC)cc1`, which outcome is on record?
Its outcome is “inactive”.

For `CCNc1ccccc1`, which outcome is on record?
The outcome was “inactive”.

For `CC(C)(Oc1ccc(CCNC(=O)c2ccc(Cl)cc2)cc1)C(=O)O`, which outcome is on record?
The outcome was “inactive”.

Which outcome does the source give for `CCOC(=O)c1ccc(N)cc1` here?
Its outcome is “inactive”.

Which outcome does the source give for `CCO[Si](CCCN)(OCC)OCC` here?
The outcome was “inactive”.

Which outcome does the source give for `COCCOC(=O)c1ccccc1C(=O)OCCOC` here?
Its outcome is “inactive”.

Which outcome does the source give for `CCCCCCCO` here?
The outcome was “inactive”.

For `O=C(O)c1ccc(S(=O)(=O)N(Cl)Cl)cc1`, which outcome is on record?
The outcome was “inactive”.

Which outcome does the source give for `O=C(O)/C=C/C(=O)O` here?
Its outcome is “inactive”.

Which outcome does the source give for `CC(=O)CCC=C(C)C` here?
The outcome was “inactive”.

With `CCCCCCCCCCCCCCCCO` as the molecule, how does the outcome read?
Its outcome is “inactive”.

For `O=C1c2ccccc2CCc2ccccc21`, which outcome is on record?
Its outcome is “inactive”.

With `NCCCCCCN` as the molecule, how does the outcome read?
The outcome was “inactive”.

Which outcome does the source give for `NCCN1CCNCC1` here?
The outcome was “inactive”.

For `O=C(O)c1ccc(C(=O)O)c(C(=O)O)c1`, which outcome is on record?
Its outcome is “inactive”.

For `CC(O)CC(C)(C)O` (stereo not given), which outcome is on record?
The outcome was “inactive”.

Which outcome does the source give for `O=S(=O)(O)c1ccc(N=Nc2c(O)ccc3cc(S(=O)(=O)O)ccc23)cc1` here?
The outcome was “inactive”.

For `CC(=O)OCCOC(C)=O`, which outcome is on record?
Its outcome is “inactive”.

Which outcome does the source give for `O=S(=O)(O)c1ccccc1` here?
The outcome was “inactive”.

For `Nc1nc(N)nc(-c2ccccc2)n1`, which outcome is on record?
The outcome was “inactive”.

With `NC(=S)NNC(N)=S` as the molecule, how does the outcome read?
The outcome was “inactive”.

With `O=c1[nH]cnc2[nH]ncc12` as the molecule, how does the outcome read?
The outcome was “inactive”.

With `CC(C)OC(=O)COc1ccc(Cl)cc1Cl` as the molecule, how does the outcome read?
The outcome was “inactive”.

For `O=C1CCCC1`, which outcome is on record?
Its outcome is “inactive”.

For `OCc1cccc(Oc2ccccc2)c1`, which outcome is on record?
The outcome was “inactive”.

Which outcome does the source give for `CCCCCCCCCCCC(=O)OC` here?
The outcome was “inactive”.
